PubChem BioAssay AID1159580 (chemical genetic matrix, 2015)
The campaign covered roughly 5,500 compounds. About 2,000 (36%) were called active. Inconclusive results (about 18%) are left out. Rule as the data show it: active = normalized growth mostly below about 0.91 (no sharp cut-off); inconclusive = no clear call, values can overlap the other calls; inactive = mostly above about 0.92. The list shows a part of the results.

Assay: chemical genetic growth profiling, strain panel (AID 1159580);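 also: tested at 20 µM; growth read once vehicle control cultures reached saturation at 30 °C; 1 = growth at the plate median or of vehicle wells; lower values mean less growth of the strain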
Details: growth OD

Measured: normalized growth

O[C@H]1C=C2CCN3Cc4cc5c(cc4C(C23)[C@@H]1O)OCO5 (stereo partly specified)
inactive: S. cerevisiae deletion strains, locus YBR021W, strain FUR4, stronger effect = lower value 1.05 | S. cerevisiae deletion strains, locus YDL185W, strain tfp1, stronger effect = lower value 0.965 | S. cerevisiae deletion strains, locus YKL068W, stronger effect = lower value 0.953 | S. cerevisiae deletion strains, locus YLR039C, strain RIC1, stronger effect = lower value 1.08 | S. cerevisiae deletion strains, locus YMR307W, strain GAS1, stronger effect = lower value 1.35 | S. cerevisiae deletion strains, locus YNL298W, strain CLA4, stronger effect = lower value 0.931 | S. cerevisiae deletion strains, locus YOL006C, strain TOP1, stronger effect = lower value 0.726 | S. cerevisiae deletion strains, locus YPR141C, strain kar3, stronger effect = lower value 0.976 | S. cerevisiae deletion strains, locus YPR163C, strain tif3, stronger effect = lower value 0.931
active: S. cerevisiae deletion strains, locus YBR229C, strain ROT2, stronger effect = lower value 0.665 | S. cerevisiae deletion strains, locus YCL029C, strain bik1, stronger effect = lower value 0.331 | S. cerevisiae deletion strains, locus YDL035C, strain GPR1, stronger effect = lower value 0.434 | S. cerevisiae deletion strains, locus YDL074C, strain BRE1, stronger effect = lower value 0.485 | S. cerevisiae deletion strains, locus YDL101C, strain DUN1, stronger effect = lower value 0.575 | S. cerevisiae deletion strains, locus YDL192W, strain arf1, stronger effect = lower value 0.591 | S. cerevisiae deletion strains, locus YDR101C, strain arx1, stronger effect = lower value 0.272 | S. cerevisiae deletion strains, locus YDR162C, strain NBP2, stronger effect = lower value 0.566 | S. cerevisiae deletion strains, locus YDR318W, strain mcm21, stronger effect = lower value 0.466 | S. cerevisiae deletion strains, locus YDR388W, stronger effect = lower value 0.514 | S. cerevisiae deletion strains, locus YDR502C, strain sam2, stronger effect = lower value 0.412 | S. cerevisiae deletion strains, locus YEL061C, strain CIN8, stronger effect = lower value 0.737 | S. cerevisiae deletion strains, locus YER110C, stronger effect = lower value 0.573 | S. cerevisiae deletion strains, locus YER155C, strain BEM2, stronger effect = lower value 0.87 | S. cerevisiae deletion strains, locus YER167W, strain BCK2, stronger effect = lower value 0.5 | S. cerevisiae deletion strains, locus YGL078C, strain dbp3, stronger effect = lower value 0.812 | S. cerevisiae deletion strains, locus YGL086W, strain mad1, stronger effect = lower value 0.541 | S. cerevisiae deletion strains, locus YGL248W, strain PDE1, stronger effect = lower value 0.398 | S. cerevisiae deletion strains, locus YGR078C, strain PAC10, stronger effect = lower value 0.615 | S. cerevisiae deletion strains, locus YGR135W, strain pre9, stronger effect = lower value 0.459 | S. cerevisiae deletion strains, locus YGR252W, strain gcn5, stronger effect = lower value 0.636 | S. cerevisiae deletion strains, locus YHR079C, strain IRE1 (second series), stronger effect = lower value 0.38 | S. cerevisiae deletion strains, locus YHR094C, strain hxt1, stronger effect = lower value 0.478 | S. cerevisiae deletion strains, locus YHR129C, strain ARP1, stronger effect = lower value 0.613 | S. cerevisiae deletion strains, locus YHR200W, strain rpn10, stronger effect = lower value 0.549 | S. cerevisiae deletion strains, locus YIL066C, strain RNR3, stronger effect = lower value 0.678 | S. cerevisiae deletion strains, locus YIL073C, strain SPO22, stronger effect = lower value 0.402 | S. cerevisiae deletion strains, locus YIL125W, strain kgd1, stronger effect = lower value 0.857 | S. cerevisiae deletion strains, locus YIR030C, strain dcg1, stronger effect = lower value 0.558 | S. cerevisiae deletion strains, locus YJL095W, strain BCK1, stronger effect = lower value 0.448 | S. cerevisiae deletion strains, locus YJL134W, strain LCB3, stronger effect = lower value 0.757 | S. cerevisiae deletion strains, locus YJL168C, strain set2, stronger effect = lower value 0.837 | S. cerevisiae deletion strains, locus YJL187C, strain SWE1 (second series), stronger effect = lower value 0.373 | S. cerevisiae deletion strains, locus YJR075W, strain HOC1, stronger effect = lower value 0.53 | S. cerevisiae deletion strains, locus YKL009W, strain mrt4, stronger effect = lower value 0.858 | S. cerevisiae deletion strains, locus YKL085W, strain MDH1 (second series), stronger effect = lower value 0.897 | S. cerevisiae deletion strains, locus YKL085W, strain MDH1, stronger effect = lower value 0.897 | S. cerevisiae deletion strains, locus YKL190W, strain CNB1, stronger effect = lower value 0.659 | S. cerevisiae deletion strains, locus YKR001C, strain vps1, stronger effect = lower value 0.558 | S. cerevisiae deletion strains, locus YLR058C, strain SHM2, stronger effect = lower value 0.395 | S. cerevisiae deletion strains, locus YLR102C, strain apc9, stronger effect = lower value 0.49 | S. cerevisiae deletion strains, locus YLR268W, strain sec22, stronger effect = lower value 0.454 | S. cerevisiae deletion strains, locus YLR330W, strain CHS5, stronger effect = lower value 0.656 | S. cerevisiae deletion strains, locus YLR342W, strain FKS1 (second series), stronger effect = lower value 0.483 | S. cerevisiae deletion strains, locus YLR371W, strain rom2, stronger effect = lower value 0.55 | S. cerevisiae deletion strains, locus YLR418C, strain cdc73, stronger effect = lower value 0.707 | S. cerevisiae deletion strains, locus YML016C, strain PPZ1, stronger effect = lower value 0.632 | S. cerevisiae deletion strains, locus YML032C, strain rad52, stronger effect = lower value 0.367 | S. cerevisiae deletion strains, locus YML124C, strain tub3, stronger effect = lower value 0.538 | S. cerevisiae deletion strains, locus YMR078C, strain ctf18, stronger effect = lower value 0.713 | S. cerevisiae deletion strains, locus YMR223W, strain ubp8, stronger effect = lower value 0.33 | S. cerevisiae deletion strains, locus YNL067W, strain RPL9B, stronger effect = lower value 0.495 | S. cerevisiae deletion strains, locus YNL128W, strain TEP1, stronger effect = lower value 0.466 | S. cerevisiae deletion strains, locus YNL233W, strain BNI4, stronger effect = lower value 0.557 | S. cerevisiae deletion strains, locus YNL250W, strain rad50, stronger effect = lower value 0.852 | S. cerevisiae deletion strains, locus YNL271C, strain bni1, stronger effect = lower value 0.908 | S. cerevisiae deletion strains, locus YNL307C, strain MCK1, stronger effect = lower value 0.694 | S. cerevisiae deletion strains, locus YNR052C, strain pop2, stronger effect = lower value 0.605 | S. cerevisiae deletion strains, locus YOL012C, strain htz1 2.41 [resistant] | S. cerevisiae deletion strains, locus YOL147C, strain pex11, stronger effect = lower value 0.498 | S. cerevisiae deletion strains, locus YOR061W, strain CKA2, stronger effect = lower value 0.565 | S. cerevisiae deletion strains, locus YOR069W, strain VPS5, stronger effect = lower value 0.657 | S. cerevisiae deletion strains, locus YOR136W, strain idh2, stronger effect = lower value 0.731 | S. cerevisiae deletion strains, locus YOR144C, strain elg1, stronger effect = lower value 0.47 | S. cerevisiae deletion strains, locus YOR184W, strain ser1, stronger effect = lower value 0.545 | S. cerevisiae deletion strains, locus YOR316C, strain cot1, stronger effect = lower value 0.599 | S. cerevisiae deletion strains, locus YPL055C, strain LGE1, stronger effect = lower value 0.627 | S. cerevisiae deletion strains, locus YPL241C, strain CIN2, stronger effect = lower value 0.74 | S. cerevisiae deletion strains, locus YPR119W, strain clb2, stronger effect = lower value 0.715 | S. cerevisiae deletion strains, locus YPR167C, strain met16, stronger effect = lower value 0.523 | S. cerevisiae deletion strains, strain wtn01, stronger effect = lower value 0.449 | S. cerevisiae strains, strain wild type, stronger effect = lower value 0.448
